From ChEMBL document CHEMBL2218924, “A broad activity screen in support of a chemogenomic map for kinase signalling research and drug discovery” (Biochem J, 2013)

Columns and labels:
[1] = molecular target: T1, Aurora kinase C (Homo sapiens) (UniProt Q9UQB9); conditions: at 1 µM
T1 sequence (whole entry): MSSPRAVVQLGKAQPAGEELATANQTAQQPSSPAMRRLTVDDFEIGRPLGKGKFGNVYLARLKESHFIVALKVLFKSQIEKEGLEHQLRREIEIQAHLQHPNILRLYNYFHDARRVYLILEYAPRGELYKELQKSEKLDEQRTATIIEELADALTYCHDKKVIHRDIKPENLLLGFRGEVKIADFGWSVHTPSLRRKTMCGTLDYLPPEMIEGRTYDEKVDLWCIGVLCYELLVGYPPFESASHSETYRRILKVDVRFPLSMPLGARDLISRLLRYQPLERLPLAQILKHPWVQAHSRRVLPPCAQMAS

[2] = molecular target: T1, Aurora kinase C (Homo sapiens); conditions: at 10 µM
[3] = molecular target: Tyrosine-protein kinase receptor UFO (Homo sapiens) (UniProt P30530); conditions: at 1 µM
[4] = molecular target: Tyrosine-protein kinase receptor UFO (Homo sapiens) (UniProt P30530); conditions: at 10 µM
[5] = molecular target: Protein-tyrosine kinase 6 (Homo sapiens) (UniProt Q13882); conditions: at 1 µM
[6] = molecular target: Protein-tyrosine kinase 6 (Homo sapiens) (UniProt Q13882); conditions: at 10 µM
[7] = molecular target: Tyrosine-protein kinase BTK (Homo sapiens) (UniProt Q06187); conditions: at 1 µM
[8] = molecular target: Tyrosine-protein kinase BTK (Homo sapiens) (UniProt Q06187); conditions: at 10 µM
[9] = molecular target: Tyrosine-protein kinase Blk (Homo sapiens) (UniProt P51451); conditions: at 1 µM
[10] = molecular target: Tyrosine-protein kinase Blk (Homo sapiens) (UniProt P51451); conditions: at 10 µM

Chain of Tyrosine-protein kinase receptor UFO (Homo sapiens) (P30530 whole entry): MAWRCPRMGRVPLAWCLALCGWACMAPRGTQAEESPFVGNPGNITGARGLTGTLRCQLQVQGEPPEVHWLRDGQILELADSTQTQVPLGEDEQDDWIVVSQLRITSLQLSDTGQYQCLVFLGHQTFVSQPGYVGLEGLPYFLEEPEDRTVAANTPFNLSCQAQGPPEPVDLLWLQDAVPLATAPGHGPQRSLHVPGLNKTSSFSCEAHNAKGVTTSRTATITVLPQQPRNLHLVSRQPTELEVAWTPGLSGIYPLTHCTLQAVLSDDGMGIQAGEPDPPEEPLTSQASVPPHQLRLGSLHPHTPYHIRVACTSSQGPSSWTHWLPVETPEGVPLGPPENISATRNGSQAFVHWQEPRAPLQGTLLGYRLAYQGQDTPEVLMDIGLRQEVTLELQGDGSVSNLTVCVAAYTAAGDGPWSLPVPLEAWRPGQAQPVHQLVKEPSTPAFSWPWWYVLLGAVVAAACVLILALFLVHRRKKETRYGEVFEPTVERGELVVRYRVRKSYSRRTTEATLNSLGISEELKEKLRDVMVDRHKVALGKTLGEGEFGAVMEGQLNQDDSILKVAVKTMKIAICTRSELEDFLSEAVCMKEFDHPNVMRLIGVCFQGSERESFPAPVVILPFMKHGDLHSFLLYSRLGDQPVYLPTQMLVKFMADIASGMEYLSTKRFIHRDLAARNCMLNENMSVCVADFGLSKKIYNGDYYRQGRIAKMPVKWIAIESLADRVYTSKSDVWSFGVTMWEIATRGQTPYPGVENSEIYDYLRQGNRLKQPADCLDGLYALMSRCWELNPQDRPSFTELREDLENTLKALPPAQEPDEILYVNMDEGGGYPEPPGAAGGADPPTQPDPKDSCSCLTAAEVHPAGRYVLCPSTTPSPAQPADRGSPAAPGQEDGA
Chain of Protein-tyrosine kinase 6 (Homo sapiens) (Q13882 whole entry, looked up): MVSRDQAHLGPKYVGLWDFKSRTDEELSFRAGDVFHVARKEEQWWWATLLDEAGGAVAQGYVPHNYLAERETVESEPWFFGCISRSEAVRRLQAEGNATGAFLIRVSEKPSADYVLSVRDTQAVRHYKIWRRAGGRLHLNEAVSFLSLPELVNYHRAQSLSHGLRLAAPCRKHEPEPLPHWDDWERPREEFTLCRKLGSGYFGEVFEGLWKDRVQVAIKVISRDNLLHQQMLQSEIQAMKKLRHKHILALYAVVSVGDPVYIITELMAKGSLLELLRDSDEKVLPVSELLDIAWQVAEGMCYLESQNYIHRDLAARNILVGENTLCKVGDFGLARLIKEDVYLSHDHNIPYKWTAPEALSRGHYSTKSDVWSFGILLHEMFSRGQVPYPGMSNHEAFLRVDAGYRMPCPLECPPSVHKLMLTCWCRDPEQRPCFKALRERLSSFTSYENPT
Chain of Tyrosine-protein kinase BTK (Homo sapiens) (Q06187 whole entry): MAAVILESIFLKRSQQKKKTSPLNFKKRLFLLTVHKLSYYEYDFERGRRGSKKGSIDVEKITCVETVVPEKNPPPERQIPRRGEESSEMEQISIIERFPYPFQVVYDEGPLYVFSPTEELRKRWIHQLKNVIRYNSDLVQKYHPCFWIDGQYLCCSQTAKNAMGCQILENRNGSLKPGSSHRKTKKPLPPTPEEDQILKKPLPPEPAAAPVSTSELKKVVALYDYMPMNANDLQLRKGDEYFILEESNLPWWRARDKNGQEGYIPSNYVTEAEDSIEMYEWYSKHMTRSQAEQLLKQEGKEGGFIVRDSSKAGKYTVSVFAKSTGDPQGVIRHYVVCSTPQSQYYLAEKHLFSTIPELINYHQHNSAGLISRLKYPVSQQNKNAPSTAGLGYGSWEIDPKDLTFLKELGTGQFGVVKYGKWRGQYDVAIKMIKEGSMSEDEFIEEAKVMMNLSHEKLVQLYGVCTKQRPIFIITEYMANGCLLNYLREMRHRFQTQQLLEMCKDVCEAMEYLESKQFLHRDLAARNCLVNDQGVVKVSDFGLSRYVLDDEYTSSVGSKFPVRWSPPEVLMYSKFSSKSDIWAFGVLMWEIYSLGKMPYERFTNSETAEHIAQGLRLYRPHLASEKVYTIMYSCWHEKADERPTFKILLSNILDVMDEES
Chain of Tyrosine-protein kinase Blk (Homo sapiens) (P51451 2-505 limits assumed): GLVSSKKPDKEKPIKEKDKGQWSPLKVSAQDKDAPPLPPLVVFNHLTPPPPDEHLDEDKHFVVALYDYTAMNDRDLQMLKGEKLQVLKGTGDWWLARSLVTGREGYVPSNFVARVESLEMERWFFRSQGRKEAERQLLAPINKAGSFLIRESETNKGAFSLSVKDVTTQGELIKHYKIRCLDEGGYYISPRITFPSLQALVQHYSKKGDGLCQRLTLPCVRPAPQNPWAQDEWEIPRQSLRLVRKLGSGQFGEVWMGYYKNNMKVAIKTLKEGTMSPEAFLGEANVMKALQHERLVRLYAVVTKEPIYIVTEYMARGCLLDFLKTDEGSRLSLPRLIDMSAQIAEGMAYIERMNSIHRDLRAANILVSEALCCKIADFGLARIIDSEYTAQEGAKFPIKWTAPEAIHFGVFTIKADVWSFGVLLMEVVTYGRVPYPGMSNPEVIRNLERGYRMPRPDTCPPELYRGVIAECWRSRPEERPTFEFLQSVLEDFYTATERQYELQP

| SMILES | residual activity [1] | residual activity [2] | residual activity [3] | residual activity [4] | residual activity [5] | residual activity [6] | residual activity [7] | residual activity [8] | residual activity [9] | residual activity [10] |
| --- | --- | --- | --- | --- | --- | --- | --- | --- | --- | --- |
| Oc1ccc(Nc2nc(-c3ccc(Cl)cc3)cs2)cc1 | 90% | 92% | 114% | 80% | 107% | 102% | 95% | 84% | 111% | 86% |
| CNc1cc2c(Nc3cccc(Br)c3)ncnc2cn1 | 85% | 64% | 75% | 69% | 69% | 53% | 98% | 83% | 103% | 65% |
| O=C1NC(=O)/C(=C/c2ccc3c(c2)OC(F)(F)O3)S1 | 110% | 80% | 98% | 84% | 110% | 104% | 86% | 95% | 119% | 94% |
| Cn1cnc2cc3c(Nc4cccc(Br)c4)ncnc3cc21 | 80% | 52% | 77% | 57% | 78% | 55% | 67% | 44% | 50% | 18% |
| CC(=O)O/N=C1\C(=C2\C(=O)Nc3cc(Br)ccc32)Nc2ccccc21 | 89% | 82% | 77% | 44% | 99% | 77% | 25% | 4% | 19% | 3% |
| COc1ccc(C(=O)Nc2sc3c(c2C(N)=O)CCCC3)cc1OC | 97% | 76% | 76% | 76% | 108% | 114% | 84% | 118% | 109% | 94% |
| C[C@@H](N)[C@H]1CC[C@H](C(=O)Nc2ccncc2)CC1 | 96% | 72% | 102% | 103% | 97% | 89% | 101% | 104% | 92% | 100% |
| CCN(CC)CCCCN1c2ccccc2Oc2ccc(Cl)cc21 | 108% | 92% | 88% | 83% | 118% | 108% | 78% | 109% | 110% | 88% |
| CN(C)c1ccc(/C=C2\C(=O)Nc3ccccc32)cc1 | 88% | 39% | 78% | 49% | 112% | 97% | 113% | 86% | 87% | 62% |
| COc1cc2ncnc(Nc3ccc(Oc4ccccc4)cc3)c2cc1OC | 59% | 59% | 54% | 25% | 7% | 4% | 15% | 2% | 0% | 0% |
| Cn1cc(/C=C2\C(=O)Nc3ccc(S(N)(=O)=O)cc32)c2ccccc21 | 40% | 39% | 13% | 27% | 97% | 101% | 19% | 5% | 9% | 3% |
| O=C1NC(=O)c2cc(Nc3ccc(F)cc3)c(Nc3ccc(F)cc3)cc21 | 92% | 73% | 94% | 81% | 89% | 48% | 86% | 87% | 98% | 38% |
| O=C(Nc1cccc(Nc2cc(Nc3cccc(C(F)(F)F)c3)ncn2)c1)C1CC1 | 90% | 87% | 102% | 83% | 94% | 94% | 99% | 71% | 97% | 69% |
| Cc1ccc(S(=O)(=O)/C=C/C#N)cc1 | 93% | 90% | 107% | 94% | 107% | 106% | 98% | 96% | 108% | 117% |
| CO[C@H]1[C@@H](OC)C[C@H](C)[C@@H](OC)C2=CC(=O)C=C(NC(=O)/C(C)=C/C=C/[C@H](OC)[C@@H](OC(N)=O)/C(C)=C/[C@@H]1C)C2=O | 76% | 90% | 104% | 77% | 109% | 106% | 83% | 101% | 90% | 78% |
| CO[C@H]1C[C@@H]2CC[C@@H](C)[C@@](O)(O2)C(=O)C(=O)N2CCCC[C@H]2C(=O)O[C@H]([C@H](C)C[C@@H]2CC[C@@H](O)[C@H](OC)C2)CC(=O)[C@H](C)/C=C(\C)[C@@H](O)[C@@H](OC)C(=O)[C@H](C)C[C@H](C)/C=C/C=C/C=C/1C | 79% | 69% | 89% | 84% | 101% | 102% | 91% | 106% | 90% | 82% |
